# Laboratory results published in PubChem BioAssay (NCI).
# About 83,000 compounds went through this panel and 20% of them were active in at least one assay; those are over-represented in the sample as a whole.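 Single-concentration screen, 48 h exposure, 96-well plates. Endpoint: percent growth. Below 10 = active.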 Unmarked numbers belong to inactive results. Activity calls are given as the source filed them.
# Experiments:
# Assay in all cases: NCI-60 one-dose screen, 48 h (100 = growth as untreated, 0 = no growth, -100 = all killed)
# Details in all cases: 10 µM unless noted
# SK-MEL-2 melanoma = test system: SK-MEL-2 melanoma
# SN12C renal = test system: SN12C renal
# UO-31 renal = test system: UO-31 renal
# TK-10 renal = test system: TK-10 renal
# ACHN renal = test system: ACHN renal
# CAKI-1 renal = test system: CAKI-1 renal
# A498 renal = test system: A498 renal
# CCRF-CEM leukemia = test system: CCRF-CEM leukemia
# MOLT-4 leukemia = test system: MOLT-4 leukemia
Compound,growth (SK-MEL-2 melanoma),growth (SN12C renal),growth (UO-31 renal),growth (TK-10 renal),growth (ACHN renal),growth (CAKI-1 renal),growth (A498 renal),growth (CCRF-CEM leukemia),growth (MOLT-4 leukemia)
O=c1oc2cc(OS(=O)(=O)c3ccc(F)cc3)ccc2c2c1CCCCC2,72%,70.1%,50.2%,89.6%,84.9%,86.7%,83.4%,36%,63.8%
COc1cc2nc(Cl)nc(NCCO)c2cc1OC,125%,104%,94.8%,103%,98.3%,111%,79.7%,98.8%,101%
O=C1Nc2ccc(Br)cc2C1=N/C=c1\[nH]c(=O)/c(=C/c2ccc(Cl)cc2)s1,99.7%,102%,85.2%,101%,90.8%,101%,94.5%,87.9%,90.9%
CCNCc1ccncc1,106%,108%,89.8%,99.5%,108%,94%,97.8%,95%,92%
N#Cc1ncc(-c2ccc(F)c(F)c2F)c(NC2CCCCCC2)n1,95.8%,78.2%,68.9%,91.5%,84.7%,79%,124%,33.4%,68.1%
CC(C(=O)n1cc(-c2ccccc2)c(-c2ccccc2)c1)c1ccccc1 (configuration not stated),104%,108%,88.6%,98.8%,115%,91.6%,99.8%,103%,102%
Cc1cc(-c2ccccc2)c(C)n1Cc1ccc(Cl)cc1,31.2%,49.3%,50.5%,76.6%,54.8%,21.5%,23.8%,43.5%,17.1%
CC/C(=C(\c1ccc(O)cc1)c1ccc(OCCN(C)CCN(C)C(=O)CCC(=O)c2c(C)[nH]c(/C=C3\N=C(c4ccc[nH]4)C=C3OC)c2C)cc1)c1ccccc1,96.8%,91.8%,46.9%,117%,95.5%,71.4%,65.2%,40.8%,71.7%
CCn1cc(C(=O)O)c(=O)c2cc(F)c(N3CCN(S(=O)(=O)c4ccc(OC)c(OC)c4)CC3)cc21,91.8%,101%,62.1%,100%,93%,99%,90.4%,99.7%,78.9%
COc1ccc(/C=C/C(=O)/C=C/c2cc3ccc(Cl)cc3[nH]c2=O)cc1,94%,85.7%,75.7%,124%,88.6%,93.2%,92.7%,56.8%,65.3%
O=C(Nc1cc(C(F)(F)F)cc(C(F)(F)F)c1)Nc1ccc(OCc2nnc(-c3ccc(Cl)cc3)o2)c(F)c1,-37.9% (active),11.1%,-2.51% (active),21.1%,-6.91% (active),4.76% (active),-7.1% (active),6.66% (active),18%
N=C(N)c1ccc(-c2ccc(-c3ccc(Cl)cc3)o2)nc1,-90.7% (active),-80.7% (active),-85.8% (active),-95.1% (active),-91.5% (active),-85.5% (active),-58.4% (active),-57.5% (active),102%
c1ccc([P+](CCC[P+](c2ccccc2)(c2ccccc2)c2ccccc2)(c2ccccc2)c2ccccc2)cc1,71.1%,78%,82.3%,81.8%,98.5%,94.7%,86.1%,45.8%,79.6%
C=CCOc1ccc(/C(O)=C2\C(=O)C(=O)N(c3nccs3)C2c2ccccc2F)cc1 (configuration not stated),54%,103%,110%,89.1%,79.4%,98.7%,73.8%,131%,98.3%
COc1ccc(-c2cn[nH]c2-c2cc(OC)c3c(c2)OCCO3)cc1,9.5% (active),29.6%,50.4%,57.8%,38%,56.9%,-13.4% (active),17.4%,12%
CCCCNC(=O)NS(=O)(=O)c1ccc(N2N=C(c3ccc(C)cc3C)CC2c2ccc(OC)cc2)cc1 (configuration not stated),81.3%,75%,59.7%,88.7%,64%,70.8%,52.9%,54.3%,52.3%
COc1ccc(/C=C2\CCCC3=C2NC(C)=NC3c2ccc(OC)c(OC)c2)cc1OC (configuration not stated),5.93% (active),5.95% (active),34.3%,12.2%,9.82% (active),5.12% (active),5.88% (active),-20% (active),-23.2% (active)
CCn1cc(C(=O)O)c(=O)c2cc(F)c(N3CCN(S(=O)(=O)c4ccc(Cl)cc4Cl)CC3)cc21,-18.1% (active),10.3%,-13.4% (active),12.4%,-54.6% (active),4.75% (active),-0.0481% (active),2.78% (active),1.8% (active)
CC(C)N(Cc1ccc(CN(C(=O)CCl)C(C)C)cc1)C(=O)CCl,44.9%,15.4%,-83.6% (active),70.5%,5.84% (active),33.6%,88.2%,-29.4% (active),8.54% (active)
Cc1cc(C)c(S(=O)(=O)N2CCN(c3cc4c(cc3F)c(=O)c(C(=O)O)cn4C3CC3)CC2)c(C)c1,90.5%,13.9%,16.1%,86.5%,51.3%,67.1%,63%,37.3%,61%
Cc1cc(Nc2nc(-c3ccncc3)nc3ccccc23)n[nH]1,57.6%,61.6%,33.4%,62%,40.2%,-6.19% (active),4.45% (active),67.6%,60.5%
COc1cc(/C=C/C(=O)c2ccc(NC(=O)CN3CCN(c4cc5c(cc4F)c(=O)c(C(=O)O)cn5C4CC4)CC3)cc2)cc(OC)c1OC,30%,10.3%,2.96% (active),19.1%,10.8%,57.2%,-43.8% (active),-13.7% (active),-1.1% (active)
CNC(=O)c1cc(Oc2ccc3c(c2)sc2nc(-c4ccc(Cl)cc4)cn23)ccn1,116%,95.9%,85.7%,110%,79.3%,78.8%,88.8%,93.6%,93%
COc1cc(-c2cc(/C=C3\CCCCC3=O)[nH]n2)cc(OC)c1OC,94.7%,93.8%,80.8%,112%,98.7%,91.2%,95.2%,69.5%,82%
COc1cc(Cn2c(SCC(=O)Nc3cc(OC)c(OC)c(OC)c3)nc3ccccc3c2=O)cc(OC)c1OC,75.1%,82%,80.4%,67.9%,33.4%,95.5%,62.4%,101%,89.4%
COc1cc(Cn2c(SCCC(=O)Nc3ccc(F)cc3)nc3ccccc3c2=O)cc(OC)c1OC,81.3%,82.9%,53.7%,101%,81.9%,74%,63.3%,86.8%,49%
COc1cc(/C=C2\CCCC3=C2N=C2SC(C)=NN2C3c2cc(OC)c(OC)c(OC)c2)cc(OC)c1OC (configuration not stated),77.5%,-5.64% (active),8.14% (active),75.9%,-7.34% (active),-38.1% (active),-0.731% (active),-10% (active),-7.59% (active)
Nc1nc(-c2ccccc2)cs1,82.1%,101%,75.7%,98.5%,103%,94%,81.5%,110%,105%
